The supplement of paper PMC8728848
This is one part of a sample in which the strongest signals are shown more often than they occur.

Assays:
Assay in all cases: glycan array binding signal (z-score within array); higher = stronger binding
Details in all cases: glycan notation: IUPAC condensed, linker removed
[1] = target: Fuc(a1-2)Gal(b1-3)GalNAc(a1-3)[Fuc(a1-2)]Gal(b1-4)GlcNAc
Summary of the method: (§1)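 Arrays were curated from the Consortium for Functional Glycomics database, 3228 in total, and kept only where the protein sequence was available. Binding is expressed as a within-array Z-score. This score was averaged across arrays of the same protein sequence at different concentrations or buffers and across linkers, and negative values can be read as non-binding.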

[2] = target: Fuc(a1-2)Gal(b1-3)GlcNAc(b1-3)[Neu5Ac(a2-6)Gal(b1-4)GlcNAc(b1-6)]Gal(b1-4)Glc
Summary of the method: as §1

[3] = target: Fuc(a1-2)[Gal(a1-3)]Gal(b1-3)GlcNAc
Summary of the method: as §1

[4] = target: Fuc(a1-2)[Gal(a1-3)]Gal(b1-3)GlcNAc(b1-3)GalNAc
Summary of the method: as §1

[5] = target: Fuc(a1-2)[Gal(a1-3)]Gal(b1-4)GlcNAc(b1-3)[Fuc(a1-2)[Gal(a1-3)]Gal(b1-4)GlcNAc(b1-6)]GalNAc
Summary of the method: as §1

[6] = target: Fuc(a1-2)[GalNAc(a1-3)]Gal(b1-3)GlcNAc
Summary of the method: as §1

[7] = target: Fuc(a1-2)[GalNAc(b1-3)]Gal
Summary of the method: as §1

[8] = target: Fuc(a1-3)[Gal(b1-4)]Glc6S
Summary of the method: as §1

Gal(a1-3)Gal = target: Gal(a1-3)Gal
Summary of the method: as §1

[9] = target: Gal(a1-4)Gal(b1-4)GlcNAc(b1-2)Man(a1-3)[Gal(a1-4)Gal(b1-4)GlcNAc(b1-2)Man(a1-6)]Man(b1-4)GlcNAc(b1-4)GlcNAc
Summary of the method: as §1

Gal(b1-2)Gal = target: Gal(b1-2)Gal
Summary of the method: as §1

[10] = target: Gal(b1-3)GalNAc(b1-3)Gal(a1-4)Gal(b1-4)Glc
Summary of the method: as §1

[11] = target: Gal(b1-3)GalNAc(b1-4)[Neu5Ac(a2-3)]Gal(b1-4)Glc
Summary of the method: as §1

[12] = target: Gal(b1-3)GlcNAc(b1-6)Gal(b1-4)GlcNAc
Summary of the method: as §1

[13] = target: Gal(b1-3)[Fuc(a1-4)]GlcNAc(b1-3)Gal(b1-4)[Fuc(a1-3)]GlcNAc
Summary of the method: as §1

[14] = target: Gal(b1-4)GlcNAc(b1-2)Man(a1-3)[Gal(b1-4)GlcNAc(b1-2)Man(a1-6)]Man(b1-4)GlcNAc(b1-4)[Fuc(a1-6)]GlcNAc
Summary of the method: as §1

[15] = target: Gal(b1-4)GlcNAc(b1-2)[Gal(b1-4)GlcNAc(b1-4)]Man(a1-3)[GlcNAc(b1-4)][Gal(b1-4)GlcNAc(b1-2)Man(a1-6)]Man(b1-4)GlcNAc(b1-4)GlcNAc
Summary of the method: as §1

[16] = target: Gal(b1-4)GlcNAc(b1-3)Gal(b1-4)GlcNAc(b1-3)Gal(b1-4)GlcNAc(b1-2)Man(a1-3)[Gal(b1-4)GlcNAc(b1-3)Gal(b1-4)GlcNAc(b1-3)Gal(b1-4)GlcNAc(b1-2)Man(a1-6)]Man(b1-4)GlcNAc(b1-4)[Fuc(a1-6)]GlcNAc
Summary of the method: as §1

[17] = target: Gal(b1-4)GlcNAc(b1-6)[Gal(b1-4)GlcNAc(b1-3)]GalNAc
Summary of the method: as §1

Gal3S(b1-3)GalNAc = target: Gal3S(b1-3)GalNAc
Summary of the method: as §1

Gal4S6S(b1-4)GlcNAc = target: Gal4S6S(b1-4)GlcNAc
Summary of the method: as §1

[18] = target: GlcNAc(a1-4)Gal(b1-4)GlcNAc(b1-3)Gal(b1-4)GlcNAc
Summary of the method: as §1

B1: Di AAL2 (Agrocybe aegerita) (protein)
chain: MTSNVITQDLPIPVASRGFADIVGFGLDGVVIGRNAVNLQPFLAVKNFAQNAGGWLTTKHVRLIADTTGTGKGDIVGFGNAGVYVSVNNGKNTFADPPKMVIANFGYDAGGWRVEKHLRYLADIRKIGRADIIGFGEKGVLVSRNNGGLNFGPATLVLKDFGYDAGGWRLDRHLRFLADVTGNGHLDIVGFGDKHVFISRNNGDGTFAPAKSVIDNFCIDAGGWKIGDHPRFVADLTGDGTADIIGCGKAGCWVALNNGGGVFGQVKLVINDFGTDKGWQAAKHPRFIADLTGNGRGDVVGFGNAGVYVALNNGDGTFQSAKLVLKDFGVQQGWTVSKHRRFVVDLTGDGCADIIGFGEKETLVSYNDGKGNFGPVKALTNDFSFSGGKWAPETTVCWMANLDSSRHPAPAPMTSNVITQDLPIPVASRGFADIVGFGLDGVVIGRNAVNLQPFLAVKNFAQNAGGWLTTKHVRLIADTTGTGKGDIVGFGNAGVYVSVNNGKNTFADPPKMVIANFGYDAGGWRVEKHLRYLADIRKIGRADIIGFGEKGVLVSRNNGGLNFGPATLVLKDFGYDAGGWRLDRHLRFLADVTGNGHLDIVGFGDKHVFISRNNGDGTFAPAKSVIDNFCIDAGGWKIGDHPRFVADLTGDGTADIIGCGKAGCWVALNNGGGVFGQVKLVINDFGTDKGWQAAKHPRFIADLTGNGRGDVVGFGNAGVYVALNNGDGTFQSAKLVLKDFGVQQGWTVSKHRRFVVDLTGDGCADIIGFGEKETLVSYNDGKGNFGPVKALTNDFSFSGGKWAPETTVCWMANLDSSRH
- glycan array binding signal (z-score) [1]: -0.31
- glycan array binding signal (z-score) [2]: -0.337
- glycan array binding signal (z-score) [3]: -0.338
- glycan array binding signal (z-score) [4]: -0.312
- glycan array binding signal (z-score) [5]: -0.292
- glycan array binding signal (z-score) [6]: -0.172
- glycan array binding signal (z-score) [7]: -0.337
- glycan array binding signal (z-score) [8]: -0.322
- glycan array binding signal (z-score) (Gal(a1-3)Gal): -0.332
- glycan array binding signal (z-score) [9]: 5.32
- glycan array binding signal (z-score) (Gal(b1-2)Gal): -0.333
- glycan array binding signal (z-score) [10]: -0.331
- glycan array binding signal (z-score) [11]: -0.314
- glycan array binding signal (z-score) [12]: -0.333
- glycan array binding signal (z-score) [13]: -0.331
- glycan array binding signal (z-score) [14]: -0.343
- glycan array binding signal (z-score) [15]: -0.313
- glycan array binding signal (z-score) [16]: -0.209
- glycan array binding signal (z-score) [17]: -0.313
- glycan array binding signal (z-score) (Gal3S(b1-3)GalNAc): -0.334
- glycan array binding signal (z-score) (Gal4S6S(b1-4)GlcNAc): -0.338
- glycan array binding signal (z-score) [18]: 2.68
